# Source: PubChem BioAssay (NCI)
# The panel holds about 83,000 compounds, 20% with a hit somewhere; the sample as a whole holds those more often.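 Assay: single dose, 48 h. Readout: percent growth (0 = no net growth; negative = cell death). Active: <10.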 A number with no mark means an inactive call. Active and inactive are the calls of the source.
# Assays:
# Experiment in all cases: NCI-60 one-dose screen, 48 h (100 = growth as untreated, 0 = no growth, -100 = all killed)
# Details in all cases: 10 µM unless noted
# [1] = test system: NCI-H23 lung
# [2] = test system: NCI-H226 lung
# [3] = test system: NCI-H322M lung
# [4] = test system: HOP-62 NSCLC
# [5] = test system: NCI-H460 lung
# [6] = test system: HOP-92 NSCLC
# [7] = test system: NCI-H522 lung
# [8] = test system: A549/ATCC NSCLC
# [9] = test system: 786-0 renal
# [10] = test system: COLO 205 colon
# [11] = test system: DU-145 prostate
# [12] = test system: K-562 leukemia
# [13] = test system: MALME-3M melanoma
# [14] = test system: MDA-MB-231 breast
# [15] = test system: RXF 393 renal
# [16] = test system: SF-268 CNS
# [17] = test system: SF-295 CNS
# [18] = test system: SF-539 CNS
# [19] = test system: UACC-257 melanoma
# [20] = test system: M14 melanoma
SMILES,growth [1],growth [2],growth [3],growth [4],growth [5],growth [6],growth [7],growth [8],growth [9],growth [10],growth [11],growth [12],growth [13],growth [14],growth [15],growth [16],growth [17],growth [18],growth [19],growth [20]
O=C(CSc1nnc(-c2ccc(-c3nc4ccc(Cl)cc4[nH]3)cc2)o1)Nc1ccc(Br)cc1,-34.7% (active),-46.9% (active),9.95% (active),-31.1% (active),-72.3% (active),-7.8% (active),-23.3% (active),-38.9% (active),-44.1% (active),94.1%,39.1%,15%,-20.2% (active),-76% (active),-50.9% (active),28.5%,8.38% (active),-96.3% (active),13.1%,2.92% (active)
COc1ccccc1Nc1nnc(-c2c[nH]c3ccccc23)o1,12.6%,47.1%,43.5%,26.3%,10.8%,16.1%,-31.5% (active),21.9%,9.22% (active),-38.8% (active),12.6%,7.09% (active),44.1%,3.73% (active),-48.2% (active),47.7%,-28.8% (active),-40.3% (active),44.7%,20.5%
Oc1cncc(-c2ccc3ncnc(N4CCc5cc(F)c(Cl)cc54)c3c2)c1,47.8%,42.2%,54.4%,49.5%,39.2%,40.9%,68.4%,40.4%,35.4%,77%,49%,65%,70.8%,46.5%,46.4%,45.1%,57.6%,56%,90.9%,78%
Cc1ccc(S(=O)(=O)Nc2ccc(-c3ccc4c(c3)NC(=O)/C4=C\c3ccc[nH]3)cc2)cc1,33.8%,94%,68.3%,96.5%,22%,93.4%,87.2%,52.8%,101%,93.3%,65.6%,42.2%,90%,97.4%,96.4%,111%,93.8%,93.8%,110%,90.9%
O=C(Cn1c(/C=C/c2ccc([N+](=O)[O-])cc2)nc2ccccc2c1=O)Nc1ccccc1,54.9%,-0.971% (active),67.2%,49%,52.5%,52.1%,79.5%,75.7%,47.2%,67.2%,78.6%,79.6%,85%,46.7%,27.4%,58.9%,72.2%,21.1%,101%,81.2%
COc1ccc(/C=C/C(=O)c2ccc(S(=O)(=O)NCCNc3nc(N(C)C)nc(N4CCOCC4)n3)cc2)cc1,97.7%,89.6%,91.7%,102%,104%,93.1%,64.7%,91.5%,80.1%,110%,103%,35.9%,97.5%,88.4%,92.1%,84.1%,92.5%,83.7%,96.5%,92.1%
c1n[nH]cc1-c1nc2ccc3[nH]ncc3c2c2c1CC1(CC2)COC1,62%,66%,64%,77.7%,73.4%,92.1%,-24.6% (active),95.9%,60.6%,24.6%,62.7%,33.9%,29%,69.5%,-2.43% (active),63.6%,104%,26.6%,66.4%,31.9%
